Inconclusive results are not listed. Activity calls are given as the source filed them.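 The calls were made as follows, unless noted: active = normalized viability below 100% at a tested concentration; inactive = the rest.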
Experiments:
[1] = viability loss in pontine glioma line – cell-based, SU-DIPG-XVII, MIPE5.0, CellTiter-Glo, qHTS, dose response (AID 1347060; cut-off not given, nearly all actives have AC50 up to about 26 µM;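 also: cells exposed to compound for 48 hours before viability readout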); details: CellTiter-Glo ATP luminescence
[2] = viability loss in pontine glioma line – cell-based, JHH-DIPG-1, MIPE4.0, CellTiter-Glo, qHTS, dose response (AID 1347062; cut-off not given, nearly all actives have AC50 up to about 27 µM;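 also: cells exposed to compound for two days before readout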); details: JHH-DIPG-1 viability, CellTiter-Glo ATP luminescence
[3] = viability loss in pontine glioma line – cell-based, SU-DIPG-IV, MIPE4.0, CellTiter-Glo, qHTS, dose response (AID 1347063; cut-off not given, nearly all actives have AC50 up to about 30 µM;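 also: compound exposure lasted 48 hours before the viability readout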); details: CellTiter-Glo ATP luminescence
[4] = viability loss in pontine glioma line – cell-based, SU-DIPG-XXV, MIPE5.0, CellTiter-Glo, qHTS, dose response (AID 1347065; cut-off not given, nearly all actives have AC50 up to about 26 µM;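 also: cells exposed to compound for 48 hours before ATP readout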); details: CellTiter-Glo ATP luminescence
[5] = viability loss with induced miR-34 in A549 – imaging, A549 dox-inducible miR-34, nuclei and caspase counts, primary screen (AID 1347080;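 active = compounds whose cell count with miR-34 switched on is under 0.7 times the count with it off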); details: A549 miR-34 inducible, Hoechst nuclei count, 48 h
[6] = compounds altering HSF1 focus formation in cells – imaging, Selleck Cancer Library (AID 1347162; in the data active = plate-normalised HSF1 focus index below about 0.46); details: human cells, HSF1 nuclear foci imaging, at 10 µM; SSMD: measured here: HSF1 foci SSMD mean; cell count: measured here: cell number; plate-normalised HSF1 focus index: stronger effect = lower value
[7] = MELAS cybrid and Rieske KO viability enhancers – cell-based, MELAS cybrids, Rieske KO mouse fibroblasts, CellTiter-Glo, primary screen (AID 1508586;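 active = mean z-score across replicates of 1.96 or higher in either the MELAS or the Rieske mutant cell line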;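 also: z relative to plate mean and SD of compound and empty wells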); details: low glucose
[8] = drug combination growth inhibition, ovarian cancer – cell-based, oncology-focused library, rucaparib conditional, profiling panel (AID 1508598); details: patient-derived ovarian cancer cells, CellTiter-Glo viability, 144 h, stronger effect = lower value

C=CCn1c(=O)c2cnc(Nc3ccc(N4CCN(C)CC4)cc3)nc2n1-c1cccc(C(C)(C)O)n1
inactive: fold change ([5]; stronger effect = lower value, cell number ratio, induced over uninduced) 1.27 | plate-normalised HSF1 focus index [6] 1.07 | z-score ([7]; MELAS cybrid survival, CellTiter-Glo 48 h, stronger effect = higher value) 0.245 | viability ([8]; at 0.000305 µM, OCI-C5x cells, with rucaparib 10 µM, 100% = cells with rucaparib alone) 126% | viability ([8]; at 0.000305 µM, OCI-C5x cells, without rucaparib) 107% | viability ([8]; at 0.00122 µM, OCI-C5x cells, with rucaparib 10 µM, 100% = cells with rucaparib alone) 122% | viability ([8]; at 0.00122 µM, OCI-C5x cells, without rucaparib) 109% | viability ([8]; at 0.00122 µM, OCI-P5x cells, with rucaparib 20 µM, 100% = cells with rucaparib alone) 102% | viability ([8]; at 0.00488 µM, OCI-C5x cells, with rucaparib 10 µM, 100% = cells with rucaparib alone) 121% | viability ([8]; at 0.00488 µM, OCI-C5x cells, without rucaparib) 107% | viability ([8]; at 0.00488 µM, OCI-P5x cells, with rucaparib 20 µM, 100% = cells with rucaparib alone) 102% | viability ([8]; at 0.0195 µM, OCI-C5x cells, with rucaparib 10 µM, 100% = cells with rucaparib alone) 120% | viability ([8]; at 0.0195 µM, OCI-C5x cells, without rucaparib) 102% | viability ([8]; at 0.0781 µM, OCI-C5x cells, with rucaparib 10 µM, 100% = cells with rucaparib alone) 104%
1400: cell count ([5]; measured here: total cells with miR-34 induction, stronger effect = lower value)
active: AC50 [1] 4.17 µM | AC50 [2] 418 nM | AC50 [3] 11.8 µM | AC50 [4] 1.05 µM | viability ([8]; at 0.000305 µM, OCI-P5x cells, with rucaparib 20 µM, 100% = cells with rucaparib alone) 88.3% | viability ([8]; at 0.000305 µM, OCI-P5x cells, without rucaparib) 91.1% | viability ([8]; at 0.00122 µM, OCI-P5x cells, without rucaparib) 98.1% | viability ([8]; at 0.00488 µM, OCI-P5x cells, without rucaparib) 98.9% | viability ([8]; at 0.0195 µM, OCI-P5x cells, with rucaparib 20 µM, 100% = cells with rucaparib alone) 88.1% | viability ([8]; at 0.0195 µM, OCI-P5x cells, without rucaparib) 97.6% | viability ([8]; at 0.0781 µM, OCI-C5x cells, without rucaparib) 96.7% | viability ([8]; at 0.0781 µM, OCI-P5x cells, with rucaparib 20 µM, 100% = cells with rucaparib alone) 82.5% | viability ([8]; at 0.0781 µM, OCI-P5x cells, without rucaparib) 92.8% | viability ([8]; at 0.313 µM, OCI-C5x cells, with rucaparib 10 µM, 100% = cells with rucaparib alone) 69.6% | viability ([8]; at 0.313 µM, OCI-C5x cells, without rucaparib) 55.3% | viability ([8]; at 0.313 µM, OCI-P5x cells, with rucaparib 20 µM, 100% = cells with rucaparib alone) 65.5% | viability ([8]; at 0.313 µM, OCI-P5x cells, without rucaparib) 59.9% | viability ([8]; at 1.25 µM, OCI-C5x cells, with rucaparib 10 µM, 100% = cells with rucaparib alone) 54.7% | viability ([8]; at 1.25 µM, OCI-C5x cells, without rucaparib) 40.2% | viability ([8]; at 1.25 µM, OCI-P5x cells, with rucaparib 20 µM, 100% = cells with rucaparib alone) 45.8% | viability ([8]; at 1.25 µM, OCI-P5x cells, without rucaparib) 23.7% | viability ([8]; at 5 µM, OCI-C5x cells, with rucaparib 10 µM, 100% = cells with rucaparib alone) 35.9% | viability ([8]; at 5 µM, OCI-C5x cells, without rucaparib) 25.1% | viability ([8]; at 5 µM, OCI-P5x cells, with rucaparib 20 µM, 100% = cells with rucaparib alone) 14.5% | viability ([8]; at 5 µM, OCI-P5x cells, without rucaparib) 7.98%
1.66: z-score ([7]; Rieske KO mouse fibroblast survival, CellTiter-Glo 72 h)
0.673: fold change ([5]; measured here: relative caspase fold change +Dox/-Dox)
1.04: SSMD [6]
6680: cell count [6]
1100: cell count ([5]; measured here: total cells without miR-34 induction)

Reference: PubChem BioAssay
